Values without a mark were called inactive. The rule behind the calls is not given here.
What follows are compounds tested against L-lactate dehydrogenase (Plasmodium falciparum (isolate CDC / Honduras)) (UniProt Q27743) (assay: PfLDH activity inhibition – cell lysate, 3D7 strain, counter-screen for P. falciparum growth inhibition project (AID 2304;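 note: 0% = vehicle and 100% = reference inhibitor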)). Details: P. falciparum 3D7 crude extract, LDH APAD/NBT absorbance; at 2 µM; stronger effect = higher value.
L-lactate dehydrogenase (Plasmodium falciparum (isolate CDC / Honduras)), sequence (Q27743 whole entry, looked up): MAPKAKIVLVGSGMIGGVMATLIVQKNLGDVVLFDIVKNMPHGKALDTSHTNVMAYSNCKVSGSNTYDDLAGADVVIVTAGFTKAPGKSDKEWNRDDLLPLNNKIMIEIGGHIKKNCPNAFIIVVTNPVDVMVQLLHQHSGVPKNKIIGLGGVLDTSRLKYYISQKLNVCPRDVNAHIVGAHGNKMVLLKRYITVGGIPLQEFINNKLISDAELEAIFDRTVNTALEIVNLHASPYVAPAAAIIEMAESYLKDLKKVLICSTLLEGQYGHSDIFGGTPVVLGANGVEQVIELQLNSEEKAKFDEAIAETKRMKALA
Cc1cc(NCCCCCCCCNc2cc(C)nc3ccccc23)c2ccccc2n1 gave an inhibition of -1%.
CC(C)n1ncc2c(C(=O)N3CCCC4CCCCC43)cc(C3CC3)nc21 (stereo not given) showed an inhibition of 2%.
With CCCC1CCNC(C(O)c2ccnc3ccc(OC)cc23)C1 (stereo not given) the inhibition was -3%.
Work on CC(C)C(=O)n1ncc2c3c(N)nc(N)nc3ccc21 yielded an inhibition of -5%.
With Oc1ccc(CCCNc2nc(NCc3cccc4ccccc34)nc(N3CCNCC3)n2)cc1 the inhibition was -1%.
For CC1N=C(N)N=C(N)N1OCc1ccccc1 (stereo not given), the inhibition was 7%.
CC(C)c1cc(N)c2cc(NC(=O)COCC(=O)Nc3ccc4nc(C(C)C)cc(N)c4c3)ccc2n1 showed an inhibition of 0%.
For Cc1ccnc(Nc2nc(-c3ccccn3)cs2)c1, the inhibition was -4%.
Work on NC(=O)c1cccc(C(=O)Nc2ccc(-c3cccc(-c4nc5ccc(C(F)(F)F)cc5[nH]4)c3)cc2)c1 yielded an inhibition of -2%.
Compound COc1ccc(CC(=O)Nc2ccc(Nc3nc(C)cc(N(C)C)n3)cc2)cc1 has an inhibition of -3%.
CC1(C)N=C(NC(=O)c2ccc([N+](=O)[O-])cc2)N=C(N)N1OCc1ccc2ccccc2c1 gave an inhibition of -8%.
Compound Cc1ccc(C)c(C2CCN(CCCCNC(=O)c3ccc(NC(=O)c4ccc(Cl)cc4)cc3)CC2)c1 has an inhibition of 7%.
For CCCc1ccc(NC(=O)c2ccc(CN3CCCN(Cc4cccc(O)c4)CC3)cc2)cc1, the inhibition was -1%.
For Cc1[nH]c(C)c(-c2ccc(OCc3cccc(C(F)(F)F)c3)nc2)c(=O)c1Br, the inhibition was -2%.
COc1ccccc1NC(=O)Nc1cccc(-c2cccc(-c3nc4ccc(C(F)(F)F)cc4[nH]3)c2)c1 was tested, and the inhibition was 5%.

Reference: PubChem BioAssay
